High-throughput results from PubChem.
A selection: hits, their analogues and other compounds. The true share with any hit is near 7.5%.
ELG1 genotox = qHTS screen for small molecules that induce genotoxicity in human embryonic kidney (HEK293T) cells expressing luciferase-tagged ELG1; HEK293T ELG1-luciferase reporter, luminescence, 16 h; Potency, µM (doses to about 46 µM), without a hit: at the highest dose activity change, positive = activation, actives largely listed as activators; actives 1.3% (n = 330,000); also: % of control where 0% means no effect; nearly all actives have a fitted effect of over 60% in size
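DMSO vehicle served as control against compound-treated ELG1-luciferase HEK293T cells; exposure lasted 16 hr at 37 °C and 5% CO2, followed by ONE-Glo luminescence detection after 30 min.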
SMN2 splice enh = qHTS Assay for Enhancers of SMN2 Splice Variant Expression; HEK293 SMN2-luciferase splicing reporter, luminescence, 30-36 h; Potency, µM (series often up to 46.1 µM), for the others: at the top dose activity change, positive = activation, actives largely listed as activators; actives 2.8% (n = 210,000); AID 1458, 2008; also: % of control where 0% means no effect; nearly all actives have a fitted effect of over 55% in size
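HEK293 cells carry an SMN2 minigene-luciferase reporter in which exon 7 inclusion puts luciferase in frame. Cells were seeded at 2000 cells/well, attached for 10-12 hours, then exposed to compounds for 30-36 hours at 37C before ONE-Glo luminescence.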
Rab9 promoter act = qHTS Assay for Rab9 Promoter Activators; Huh7 Rab9 promoter-luciferase reporter, luminescence, 24 h; Potency, µM (doses to about 9.22 µM), without a hit: top-dose activation, negative = inhibition, usual class: activators; actives 2.8% (n = 320,000); also: % of control where 0% means no effect; nearly all actives have a fitted effect of over 60% in size
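Luminescence from Amplite-detected luciferase (10 minutes, ambient) reports Rab9 promoter activation. Before that, stable Rab9-luciferase Huh7 cells (1500/well, reduced-serum OP-MEM I plus 10% FBS) were exposed to compound for 24 hours at 37C.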
Luc counter = Counterscreen for Luciferase (Kinase-Glo TM) Inhibition; AID 1379, 2008; Kinase-Glo luciferase, ATP luminescence, 8 min; Luciferin 4-monooxygenase (Photuris pensylvanica), Q27757; Potency, µM (titrated, usually from 38.3 µM), without a hit: at the highest dose activity change, negative = inhibition, most hits filed as inhibitors; actives 0.28% (n = 200,000); also: % is scaled to controls: 0 for no effect and ±100 for the full control effect; nearly all actives have a fitted effect of over 60% in size
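Substrate mix (final 50 mM imidazole pH 7.2, 50 mM KCl, 7 mM MgCl2, 10 uM ATP, 0.01% Tween 20, 0.05% BSA) plus pin-tool compound, then Kinase-Glo detection mix; 8 min ambient, luminescence read.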
NPC1 promoter act = qHTS Assay for NPC1 Promoter Activators; Huh7 NPC1 promoter luciferase reporter, 24 h; Potency, µM (top dose mostly 9.22 µM), for inactives: at the top dose activation, usual class: activators; actives 2.4% (n = 320,000); AID 485313, 2010; also: % of control where 0% means no effect; nearly all actives have a fitted effect of over 60% in size
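Readout is luciferase luminescence, reflecting NPC1 promoter activation in stably transfected Huh7 cells after 24 h compound exposure at 37 °C in reduced-serum medium with 10% FBS.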
FLuc modulator = qHTS profiling assay for firefly luciferase inhibitor/activator using purifed enzyme and Km concentrations of substrates (counterscreen for miR-21 project) | AID 588342, 2011 | purified FLuc, Km substrates, luminescence inhibition | actives 6.9% (n = 360,000) | Potency, µM (top dose mostly 57.5 µM), inactives show at the top dose activity change, negative = inhibition, most hits filed as inhibitors | Luciferin 4-monooxygenase (Photinus pyralis), P08659;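 also: plate controls were vehicle for no effect and reference inhibitor for full effect; nearly all actives have a fitted effect of over 55% in size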
Target sequence (P08659 whole entry, looked up): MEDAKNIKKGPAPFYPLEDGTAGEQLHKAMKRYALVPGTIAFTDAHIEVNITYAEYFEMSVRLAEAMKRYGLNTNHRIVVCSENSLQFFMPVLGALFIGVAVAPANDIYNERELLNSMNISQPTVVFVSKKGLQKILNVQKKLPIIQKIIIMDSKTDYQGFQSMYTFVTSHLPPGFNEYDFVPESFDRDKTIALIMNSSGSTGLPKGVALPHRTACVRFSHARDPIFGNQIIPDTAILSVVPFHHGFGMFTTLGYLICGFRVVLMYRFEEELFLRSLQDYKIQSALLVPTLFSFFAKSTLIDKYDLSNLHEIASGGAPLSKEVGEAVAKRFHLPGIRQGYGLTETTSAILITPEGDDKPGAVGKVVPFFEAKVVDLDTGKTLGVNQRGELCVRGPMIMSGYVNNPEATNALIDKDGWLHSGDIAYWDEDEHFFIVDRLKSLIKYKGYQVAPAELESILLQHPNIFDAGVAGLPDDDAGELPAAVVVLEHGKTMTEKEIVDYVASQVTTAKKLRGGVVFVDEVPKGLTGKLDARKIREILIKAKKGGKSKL
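Purified P. pyralis luciferase, 10 nM final, with Km-level 10 uM D-luciferin and 10 uM ATP in 50 mM Tris acetate pH 7.5, 10 mM Mg acetate, 0.01% Tween-20, 0.05% BSA; 6-point qHTS titration about 60 µM downward; luminescence read.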
* marks the source's active call; other numbers are inactive results; ? = inconclusive; / = no result given; [ ] = remark or other dose. Calls follow the shape of the dose curve; as a rule, active = well fitted curve in the direction sought with a large enough effect; inconclusive = small, poorly fitted or top-dose-only effect, or another doubt; inactive = no such curve, though single readings can be large; an effect the other way counts as inactive or inconclusive. Potency is read from the fitted curve at half-maximal effect.

SMILES | ELG1 genotox | SMN2 splice enh | Rab9 promoter act | Luc counter | NPC1 promoter act | FLuc modulator
CCOC(=O)N/N=C/c1ccccc1F | 28% | ? | 2.8µM* | -6% | 2.5µM* | ?
O=C(Nc1ccc(F)cc1)Nc1ccccc1C(=O)NCCN1CCNC1=O | 0% | / | 1% | / | -6% | 17µM*
CC(=O)N1CCOc2cc(S(=O)(=O)Nc3c(C)cccc3C(C)C)c(Cl)cc21 | / | / | -3% | / | -5% | -1%
O=C1CCC[C@H]1C(=O)Nc1ccc2ccccc2c1 | / | -1%[9.22 µM] | / | -2%[7.66 µM] | / | /
CCCCN(C(=O)NC(=O)Nc1nc2ccc(OC)cc2s1)S(C)(=O)=O | 8.2µM* | 22µM* | ? | -25% | ? | 24µM*
COc1ccc(N(CC(=O)Nc2cc(C)ccc2C)S(=O)(=O)c2ccc(OC)c(OC)c2)cc1 | / | -6% | / | / | / | -10%
CCOc1cccc(C(=O)NC2=NCCS2)c1 | ? | / | 0.5µM* | / | 0.63µM* | 12µM*
Cc1c2cnn(-c3ccccc3)c(=O)c2c(C)n1CCCC(=O)Nc1cccc(F)c1 | / | -12% | / | / | / | 2%
O=C(CCc1ccc(S(=O)(=O)N2CCOCC2)cc1)OCc1nc2ccccc2s1 | ? | -42% | 6% | 4% | -3% | 21µM*
Cc1ccc(C(=O)NCc2ccc(F)cc2)cc1NC(=O)c1nsc2ccccc12 | / | / | / | / | / | -18%
Cc1ccc2c(c1)C(=O)OC(C(=O)Nc1ccc(C(=O)O)cc1)C2 (stereo not drawn) | / | -3% | / | / | / | 7.6µM*
O=C(c1cc(-c2ccc(Cl)cc2Cl)on1)N1CCOCC1 | 0.65µM* | 1.3µM* | 0.32µM* | -5% | 0.4µM* | 0.76µM*
COc1ccc(C(=O)NCc2nnnn2-c2ccc(C)c(C)c2)cc1 | / | / | / | / | / | -1%
O=C1CCC=C1C(O)c1ccc2c(c1)OCO2 (stereo not drawn) | / | 1% | / | -1% | / | /
CN(C)S(=O)(=O)c1ccc(C(=O)OCCc2ccccc2)cc1 | 14% | / | 0% | / | 1% | 15µM*
CC1CCN(S(=O)(=O)c2ccc3c(c2)N(CC(=O)NCc2ccccc2Cl)C(=O)CS3)CC1 | / | / | / | / | / | -13%
c1ccc(Nc2ncnc3c2oc2ccccc23)cc1 | / | 0% | / | 1% | / | 21µM*
COc1ccccc1N1CCN(S(=O)(=O)c2ccc(-c3ccno3)cc2OC)CC1 | / | / | / | / | / | -4%
O=C(COC(=O)c1ccco1)Nc1ccc([N+](=O)[O-])cc1Cl | 8% | / | 0% | / | -2% | -3%
COC(=O)c1ccc(NC(=O)CSCC(=O)OCC(=O)c2ccc(Br)cc2)cc1 | 0% | -11% | 1% | -2% | -3% | 12µM*
COc1ccc(N2CCN(C(=O)c3cnn(-c4ccc(OC)cc4)c3C3CCN(C(=O)OC(C)(C)C)CC3)CC2)cc1 | / | / | / | / | / | -2%
Cc1nc(-c2ccccc2)sc1-c1ccc(SCC(=O)Nc2ccc(F)cc2F)nn1 | / | / | / | / | / | -17%
COCCCNC(=O)C1CCN(C(=O)c2cnn(-c3ccccc3)c2-n2cccc2)CC1 | / | 4% | / | / | / | -1%
CC(=O)N1CCCc2cc(S(=O)(=O)N3CCN(c4ccc(F)cc4)CC3)ccc21 | / | / | / | / | / | -6%
COc1cccc(/C=C2\SC(=O)N(CC(=O)NC3CCS(=O)(=O)C3)C2=O)c1 (stereo not drawn) | 6% | / | 0% | / | -14% | 17µM*
SMILES | ELG1 genotox | SMN2 splice enh | Rab9 promoter act | Luc counter | NPC1 promoter act | FLuc modulator
c1ccc(-n2cnc3cc(NCc4cccs4)ccc32)cc1 | ? | 17% | 1µM* | 0% | ? | 2.1µM*
COc1ccc(N/N=C(\C#N)C(=N)N2CCCCC2)cc1 | ? | / | 2.5µM* | / | 2µM* | 4.8µM*
Cc1ccc(/C=N/Nc2ccccn2)s1 | ? | / | ? | / | ? | 11µM*
O=C(O)c1ccccc1NS(=O)(=O)c1ccc(NNC(=S)Nc2ccc(OC(F)F)cc2)c([N+](=O)[O-])c1 | 0% | -24% | -3% | ? | -3% | 19µM*
CN(C)c1ccc(C(=S)NC2CCCCC2)cc1 | 18µM* | 11µM* | 2.8µM* | 2% | 3.2µM* | 4.8µM*
O=C(O)c1c2c(nc3ccccc13)/C(=C/c1ccc(OC(F)F)cc1)CCC2 | ? | / | ? | / | ? | 12µM*
COc1ccccc1-c1cc(NC(=O)COc2ccccc2Cl)n(-c2ccccc2)n1 | / | / | / | / | / | -3%
Oc1ccc(-c2csc(Nc3ncccn3)n2)cc1 | 4.6µM* | 25µM* | 0.56µM* | -4% | 2µM* | 3µM*
Cc1ccc(Cl)cc1NC(=O)c1ccc(-c2nc(CSc3ccccc3)c(C)o2)cc1 | / | / | / | / | / | -3%
O=C(NCc1ccc2c(c1)CCN2C(=O)c1ccncc1)c1ccccc1Cl | / | / | / | / | / | 6%
COc1ccc2cc(CNc3ccc(C)cc3)c(=O)n(CC(=O)Nc3ccc(OC)c(Cl)c3)c2c1 | / | / | / | / | / | 1%
COc1ccc(/C=N/NC(=O)Nc2nonc2N)cc1 | ? | 10µM* | 25% | -4% | 14% | ?
CCC1CN(C(=O)N2CCC(C(=O)NCc3ccc(OC)cc3OC)CC2)c2cc(C)ccc2O1 (stereo not drawn) | / | / | / | / | / | 2%
O=C1C(c2ccc(F)cc2)N(CCc2ccccc2)C(=O)CN1C1CCCCC1 (stereo not drawn) | / | / | / | / | / | 0%
Cc1c(NS(=O)(=O)c2cccs2)cccc1-c1nc2cccnc2s1 | -4% | / | 13% | / | -2% | 19µM*
COC(=O)Cc1csc(NC(=O)c2ccc3ncsc3c2)n1 | 16% | / | ? | / | 21% | 24µM*
O=C(Nc1ccccc1C(F)(F)F)c1cc(-c2ccccc2O)on1 | 17% | ? | 4µM* | 0% | ? | -21%
COc1cccc(C(=O)Nc2ccccc2C(=O)OCc2cc(=O)n3c4c(sc3n2)CCCC4)c1 | / | / | / | / | / | -10%
Cc1cccc(Nc2nnc(SCC(=O)Nc3cccc(S(=O)(=O)N4CCCCC4)c3)s2)c1 | 13% | 0%[1.84 µM] | 4% | -2% | 14% | 2.7µM*
CC(=O)Nc1cccc(-c2cn3cccnc3n2)c1 | / | / | / | / | / | -2%
COc1ccc(NC(=O)c2c(NCc3cccc(OC)c3)sc3c2CCCC3)cc1 | / | / | / | / | / | -20%
O=C(Nc1ccc(NC(=S)NC(=O)c2ccco2)cc1)c1ccccc1 | 15% | / | 13% | / | -3% | 1%
